Shn3 inh set2: inhibitors of Schnurri-3 3'UTR reporter in osteoblasts. 360,000 compounds, 0.52% hits. AID 588674. Clone20 osteoblast Shn3 3'UTR firefly luciferase, 24 h. inhibition, % at 12.5 µM;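 active = mean inhibition of at least 75% with every replicate also reaching 75%; inconclusive = mean inhibition at least 75% but some replicate below; inactive = mean inhibition below 75%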;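 also: 0% = median of neutral control wells and 100% = pilot-screen positive control compound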
Peg3 prom inh: reduces Peg3 promoter-driven luciferase expression in HeLa. AID 588405. 360,000 compounds, 1.7% hits. HeLa PEG-Prom luciferase reporter, luminescence, overnight. inhibition, % at 20 µM;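 active = inhibition of at least 50% at 20 µM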
TWEAK-Fn14 inh: TWEAK-Fn14 signaling inhibition; 360,000 compounds, 2% hits; TWEAK-stimulated Fn14 reporter cells, luciferase luminescence, 8 h; inhibition, % at 10 µM; AID 1159606; in the data active = inhibition above about 50%
MITF TRPM1 inh: reduces MITF-dependent TRPM1 promoter luciferase signal | SK-MEL-5 TRPM1 promoter luciferase, 24 h | inhibition, % at 12.5 µM | 330,000 compounds, 0.83% hits | AID 488899;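 active = mean inhibition across replicates of 60% or more, whatever share of single replicates reaches that level; inconclusive = some that reach 60%, reason not given; inactive = mean inhibition across replicates below 60%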
EBV LMP1 NFkB: inhibitors of Epstein-Barr LMP1-induced NF-kappaB reporter; 350,000 compounds, 0.69% hits; LMP1-induced NF-kappaB luciferase reporter cells, luminescence; AID 504558; inhibition, % at 12.5 µM; in the data active = inhibition above about 41%; inconclusive = no clear call, values can overlap the other calls;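 also: 0% = neutral control wells and 100% = reference inhibitor control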
TROY NFkB inh: TROY signaling inhibition. 360,000 compounds, 0.98% hits. inhibition, % at 10 µM. Q293 LMP1-TROYcd NF-kB luciferase reporter, 4 h;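 active = compounds whose plate-normalised and pattern-corrected inhibition of the luciferase reporter signal at the single screening dose is 50% or more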
The depositor's hits bear a star; ? = inconclusive; nt = no result shown. Compounds with a hit are over-represented: about 4.1% of the library has one in this group of screens.

SMILES	Shn3 inh set2	Peg3 prom inh	TWEAK-Fn14 inh	MITF TRPM1 inh	EBV LMP1 NFkB	TROY NFkB inh
COc1ccc2nc(-c3ccc(F)cc3)sc2c1	-10.5	-86.7	75.3*	21.0	21.1	39.1
CCCC[n+]1ccn(C2=C([O-])c3ccccc3C(=O)/C2=N\S(=O)(=O)c2ccc(Br)cc2)c1	45.3	9.5	16.4	93.6*	8.0	-11.9
COc1ccccc1-c1ccc2c(c1)C(C)(Cc1ccc(Cl)c(Cl)c1)C(=O)N2 (centres undefined)	-22.4	13.7	17.9	nt	nt	1.6
CC(C)Cc1ccc(C(C)/C=C2/CCC(CN3CCCCC3)C2=O)cc1 (centres undefined)	73.9	91.1*	6.8	17.9	-11.9	3.6
S=C(Nc1ccc(N2CCOCC2)cc1)Nc1ccc2snnc2c1	-3.1	-11.3	72.9*	1.0	-7.8	75.8*
COc1ccc(NC(=O)COc2ccccc2)c(OC)c1	-100.9	-110.3	-17.6	-62.6	-11.0	-53.0
O=C(c1ccccc1F)N1CCN(c2ccc([N+](=O)[O-])c3ncccc23)CC1	30.8	13.6	-0.2	24.9	1.8	0.7
COC(=O)CC1C(=O)NCCN1C(=S)Nc1ccc(F)cc1 (centres undefined)	24.7	7.7	0.1	2.6	8.9	-6.4
COC(=O)c1cc2c(s1)-c1ccccc1OC2	-17.3	-76.5	-10.0	-12.5	-12.3	-64.7
CCCN1CCC(=O)N([C@H](CSc2ccc(C)cc2)CC(C)C)CC1	-51.6	-276.4	40.8	-95.7	-12.0	61.2*
C=CCOc1ccc(CN(C)CC(O)COc2ccc(CCC(C)=O)cc2)cc1 (centres undefined)	4.2	22.9	55.1*	4.8	3.0	6.2
CCN(CC)c1c([N+](=O)[O-])ncn1C	-5.2	4.2	1.4	3.5	5.2	0.5
COc1ccc(S(=O)(=O)N2CCC(C(=O)Oc3cccc(C)c3)CC2)cc1OC	-8.6	-1.2	-20.3	7.1	-0.2	18.0
COc1ccc(NS(=O)(=O)c2cc(NC(=O)C3=NN(c4ccccc4)C(=O)CC3)ccc2OC)cc1	-7.7	5.3	9.5	-9.0	0.0	-5.5
Cn1nc(C(=O)Nc2ccc3c(c2)OCCO3)cc1C(=O)O	6.5	43.0	72.4*	-2.8	17.4	61.1*
O=C(CCn1c2c(c3ccccc31)CCCC2)NNC(=O)c1ccccc1Cl	-17.0	-2.7	64.6*	3.4	0.7	38.0
Cc1cc(=O)n2c3c(c4c(cc13)c(CN(C)C)cc(=O)n4C)OC2	-23.2	2.6	-23.6	-1.5	-9.6	52.2*
COC(CN(C(=O)CCl)C(C(=O)NC1CCCCC1)c1ccccc1C)OC (centres undefined)	1.9	64.5*	40.9	27.4	4.9	-3.4
C/C(=C(/NC(=O)c1ccccc1)C(=O)O)c1ccco1	-19.2	1.3	86.7*	10.7	-5.5	6.0
CC(=O)N1c2ccc(Cl)cc2C2C=CCC2C1c1cccc2ccccc12 (centres undefined)	61.7	66.1*	49.5	10.1	-3.0	23.9
Cc1ccc(N(C(=O)c2snc(C(N)=O)c2N)C(C(=O)NC2CCCC2)c2ccc(C)o2)cc1 (centres undefined)	14.6	27.2	11.4	0.6	-2.1	-12.7
CCN=c1scc(-c2cccs2)n1/N=C/c1cc(OC)ccc1O	-78.2	-301.7	62.5*	-32.0	-26.8	34.2
COc1cc(/C=C/C(=O)N2C(=O)c3cccc(N)c3C2=O)cc(OC)c1OC	-19.4	64.7*	91.9*	21.5	-29.6	-36.9
Cc1ccc(NC(=O)NC(=O)CN2CCCC2c2ccc3c(c2)OCCO3)cc1C (centres undefined)	2.0	-17.3	-12.5	-9.4	-4.5	13.5
CNC(=O)COC(=O)c1c2c(nc3ccccc13)CCC2	1.4	2.7	-6.5	-9.9	-11.1	17.8
SMILES	Shn3 inh set2	Peg3 prom inh	TWEAK-Fn14 inh	MITF TRPM1 inh	EBV LMP1 NFkB	TROY NFkB inh
CCN(CC)c1nc(Oc2ccc(C(=O)NN)cc2)nc(Oc2ccc(C(=O)NN)cc2)n1	-7.7	-2.7	-24.8	-10.4	3.8	53.4*
CCOC(=O)c1sc(NC(=O)CS(=O)(=O)c2ccc(C)cc2)nc1C	11.0	9.4	11.6	24.0	2.6	-2.6
O=C(CSc1ccc(Cl)cc1)NNC(=O)c1ccncc1	-8.4	-4.8	-1.7	-1.5	-8.4	-1.9
Cc1ccc(C(=O)N(Cc2ccco2)c2c(N)n(Cc3ccccc3)c(=O)[nH]c2=O)cc1	-10.9	-0.2	17.1	nt	-3.9	-4.1
O=C(Cn1c(=O)c2cccn2c2cccnc21)N1CCN(c2ccccc2F)CC1	-4.7	0.3	-11.4	5.0	71.3*	2.4
Cc1ccnc(SCC(=O)c2cccc([N+](=O)[O-])c2)n1	-11.1	-8.5	-8.2	-13.3	-6.3	-18.3
CC(C)OC(=O)CSc1nnc(SCc2cccc3ccccc23)s1	7.0	1.5	1.2	-4.9	-2.1	-11.4
N#CC(C#N)=C(Nc1ccccc1)c1ccccc1	12.6	5.9	7.7	5.3	-11.1	-6.4
Cc1cccc(-n2c(=O)[nH]c3c(C(N)=O)nc(-c4ccccc4Cl)nc32)c1	20.0	28.2	-7.1	-5.6	2.3	-10.8
Cc1ccc(NS(=O)(=O)c2ccc(NC(=O)C(C)Sc3ccc(Cl)cc3)cc2)c(C)c1 (centres undefined)	37.4	24.8	42.8	10.5	60.5*	49.9
CCc1cc(OCCN(C)C)ccc1Cl	11.5	11.5	-2.4	14.9	3.1	1.8
O=C(COc1ccc(Cl)cc1)Nc1cccc(-c2ccc(N3CCOCC3)nn2)c1	-49.3	-162.9	29.5	-61.7	-35.0	15.7
Cc1ccc(NC(=O)C2CC(=O)N(Cc3ccccc3)C2)cc1S(=O)(=O)N1CCCCCC1 (centres undefined)	28.8	33.1	87.8*	5.7	17.6	60.6*
CCCn1c(C)cc(C(=O)CSc2nc3ccccc3c(=O)n2Cc2ccco2)c1C	-28.6	-271.1	59.2*	-34.7	-56.0	48.4
COc1cccc(C(=O)C(C#N)=C(SC)SC)c1	29.4	101.8*	-80.5	82.3*	16.4	-7.2
CC(=O)Nc1ccc(C=NNc2nnc(NN=Cc3ccc(NC(C)=O)cc3)c3ccccc23)cc1	8.2	-76.9	56.4*	-0.7	44.5*	38.1
Cc1cc(Cl)n2nc(C)c(-c3ccc(Cl)cc3)c2n1	38.2	103.7*	12.7	1.2	0.5	-9.6
CN1CCN(C2Cc3ccc(F)cc3Sc3cc(F)c(Cl)cc32)CC1 (centres undefined)	nt	107.0*	-29.3	2.6	-9.7	-33.7
COC(=O)c1ccccc1NC(=O)c1nc(S(=O)(=O)Cc2ccccc2)ncc1Cl	94.6*	91.8*	76.2*	93.4*	10.0	57.7*
Fc1cccc(F)c1/C=N/Nc1ccccn1	-40.0	-227.8	-8.2	-19.7	-17.1	-75.9
CS(=O)(=O)c1ccc(C(=O)OCC(=O)c2ccc(Cl)s2)cc1	-14.2	12.5	-3.8	-4.6	8.0	14.5
COc1ccccc1C=NN=C(N)C(N)=NN=Cc1ccccc1OC	-0.8	-5.3	7.5	-10.6	6.2	1.6
COc1ccc(OCCC(=O)OCC(=O)Nc2cccc(Br)c2)cc1	8.3	-5.9	100.6*	-4.5	2.6	49.5
CCCSc1ccc([C@H]2N[C@@](C)(C(=O)OC)[C@H]3C(=O)N(CC)C(=O)[C@@H]23)cc1	7.6	-5.9	6.9	-61.6	1.9	7.4

Screens from PubChem.
